HT1080NT lethal – kills 2HG-producing HT-1080-NT fibrosarcoma cells; Potency, µM (top dose mostly 46.1 µM), for inactives: at the highest dose activity, negative = less viability, usual class: cytotoxic; 360,000 tested, 1.6% active; AID 686970; HT-1080-NT fibrosarcoma viability, CellTiter-Glo ATP luminescence, 48 h;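 note: NT is the 2HG producing partner of a matched IDH1 knockdown line; potency is the fitted concentration of half-maximal effect; 0% = DMSO-treated cells and -100% = media-only wells without cells; nearly all actives have a fitted effect of over 55% in size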
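HT-1080-NT; 750 cells/well; 5% FBS RPMI; 48 h compound, 37 degrees C; CellTiter-Glo luminescence; curve fitting and curve-class assignment.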
DT40 TDP1 CPT – growth inhibition of DT40 Tdp1-/-;hTDP1 cells with camptothecin (screen for TDP1 inhibitors) | 420,000 tested, 12% active | chicken DT40 Tdp1-/-;hTDP1 cells + 20 nM CPT, ATP luminescence, 48 h | Potency, µM (doses to about 46.2 µM), for the others: at the top dose activity change, negative = growth inhibition, actives largely listed as inhibitors | AID 686979; note: potency is the fitted concentration of half-maximal effect; nearly all actives have a fitted effect of over 55% in size
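Chicken DT40 Tdp1-/- cells stably complemented with human TDP1 were seeded at 400 cells/well in medium containing 20 nM camptothecin, exposed to pin-transferred compounds, and grown at 37 °C for at least 48 hr. Viability was read as ATP luminescence.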
IL1B secr inh – inhibitors of inflammasome signaling (IL-1 beta secretion); 360,000 tested, 4.7% active; AID 743279; activity change, % at 57.5 µM; THP-1 LPS/ATP IL-1B secretion, AlphaLISA, 16 h; hits give low values; in the data active = activity change below about -50%; inconclusive = mostly about -30% to -49%
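THP-1 cells pretreated 1 hr with compounds (up to 57.5 uM final), then stimulated with LPS (250 ng/mL final) plus ATP (1.25 mM final); secreted IL-1B measured by AlphaLISA after 16 hr, decreased signal indicating inhibition.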
HT1080 IDH1KD tx – kills HT-1080 cells with IDH1 knockdown; Potency, µM (top dose mostly 46.1 µM), inactives show at the highest dose activity, negative = toxicity, usual class: cytotoxic; 360,000 tested, 2% active; AID 686971; HT-1080 IDH1 knockdown viability, ATP luminescence, 48 h;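 note: potency is the fitted concentration of half-maximal effect; 0% = DMSO wells and -100% = cell-free medium wells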
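In this qHTS, HT-1080 cells depleted of IDH1 are exposed for 48 h at 37 °C to compound titrations. Toxicity is scored from CellTiter-Glo luminescence, with DMSO as full viability and medium alone as none.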
TDP1 cell noCPT – qHTS for Inhibitors of human tyrosyl-DNA phosphodiesterase 1 (TDP1): qHTS in cells in absence of CPT; DT40 Tdp1-/- hTDP1 cells, no CPT, ATP luminescence, 48 h; Potency, µM (titrated, usually from 46.2 µM), without a hit: at the highest dose activity change, negative = growth inhibition, usual class: inhibitors; 420,000 tested, 15% active; note: potency is the fitted concentration of half-maximal effect; nearly all actives have a fitted effect of over 55% in size
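Camptothecin absent (DMSO only). Human TDP1-complemented DT40 knockout cells, 400 cells/well, 37 °C for minimum 48 hr; ATP measured via CellTiter-Glo, 30 min dark incubation, luminescence.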
* = called active by the depositor; i = inactive; ? = inconclusive; · = no result given; [ ] = remark or other dose. Rows were chosen to be rich in hits. Some 19% of all compounds tested hit in one or more screens of this group. Unless noted, calls come from the whole dose curve; as a rule, active = well fitted curve in the direction sought with a large enough effect; inconclusive = small, poorly fitted or top-dose-only effect, or another doubt; inactive = no such curve, though single readings can be large; an effect the other way counts as inactive or inconclusive. Unless noted, % is set by controls: 0 for no effect and ±100 for the full control effect.

SMILES	HT1080NT lethal	DT40 TDP1 CPT	IL1B secr inh	HT1080 IDH1KD tx	TDP1 cell noCPT
O=C(NCCc1ccc(Cl)cc1)c1cccn1-c1nnc(N2CCCC2)s1	·	23µM*	·	·	?
CC(=O)c1cccc(NC(=O)CCN2C(=O)C3C4CCC(C4)C3C2=O)c1 (stereo unspecified)	-3%	5%	i	3%	4%
CCOC(=O)[C@@H]1[C@H]2COc3ccccc3[C@@H]2N2C(=O)N(c3cccc(Cl)c3)C(=O)[C@@]12C	0%	?	-8	1%	16µM*
CC(=O)NC(=S)Nc1ccc(NC(=O)c2cccnc2Cl)cc1	20%	-8%	-14	14%	-28%
CCC(C)SCC(=O)Nc1ccc(S(=O)(=O)N2CCOCC2)cc1OC (stereo unspecified)	0%	-2%	1	11%	-20%
COc1ccc(Cl)cc1-c1cc(C(=O)NCc2cccc(C(F)(F)F)c2)[nH]n1	?	7.3µM*	-7	?	?
COc1ccc(-n2c(CN3CCN(Cc4ccccc4)CC3)nc3ccc([N+](=O)[O-])cc3c2=O)c(OC)c1	-11%	?	62	-2%	-7%
Cc1nn(-c2nc3ccccc3[nH]2)c(N)c1-c1ccc(Cl)cc1	-11%	?	-27	-25%	16µM*
COc1ccc(NC(=O)CC2C(=O)N(c3ccc(F)cc3)C(=O)N2Cc2ccco2)cc1 (stereo unspecified)	·	?	·	·	2%
Cc1ccc(CNC(=O)CN2CCCN(Cc3ccc(F)cc3)S2(=O)=O)cc1	·	-24%	·	·	-28%
COC(=O)CC1Oc2ccc(F)cc2-n2cc(-c3ccc(Cl)cc3)nc21 (stereo unspecified)	·	9.2µM*	·	·	4.1µM*
CC(C)NC(=O)C1(C)CCCN1C/C=C/c1ccccc1 (stereo unspecified)	17%	21µM*	37	-3%	23µM*
COc1cc(/C=C2\SC(=O)NC2=O)ccc1Oc1ccc([N+](=O)[O-])cc1[N+](=O)[O-]	-27%	18µM*	0	?	16µM*
CCOC(=O)c1c(NC(=O)CN(CC)CC)sc2c1CCN(C(=O)OCC)C2	?	?	?	?	26µM*
CCOC(=O)c1[nH]c2ccc(F)cc2c1NC(=O)c1cc(OC)c(OC)c(OC)c1	-5%	?	-4	-4%	23µM*
C=C1[C@H](CO)[C@@H](O)C[C@@H]1n1cnc2c(=O)[nH]c(N)nc21	·	0.0084µM*	·	·	0.0053µM*
O=C(NCCCl)Nc1cccc(Br)c1	5%	0%	1	1%	-5%
Cc1oc(-c2ccccc2F)nc1CN1CCC(C(=O)NC2CCCCCCC2)CC1	7%	?	-16	10%	23µM*
CCCc1nc(SCC(=O)N2CCN(c3ccccc3)CC2)c2c(=O)n(C)c(=O)n(C)c2n1	-12%	6.5µM*	16	4%	7.3µM*
O=C(Nc1ccc2nc(SCC(=O)N3CCCc4ccccc43)sc2c1)c1cccc(Cl)c1	·	13µM*	·	·	6.5µM*
CCn1c(C)cc(/C=C2/NC(=O)N(c3ccccc3)C2=O)c1C	2%	?	-10	11%	?
Cc1ccc(OC(C)C(=O)Nc2ccc(S(=O)(=O)N3CCOCC3)cc2)cc1 (stereo unspecified)	2%	?	i	-9%	-14%
O=C(CNC(=O)c1ccccc1F)N/N=C/c1cccnc1	0%	-1%	6	0%	10%
CCOc1ccc(NC(=O)c2ccccc2NC(=O)c2cccnc2)cc1	8%	-8%	-9	1%	3%
CN1CCN(CC#Cc2ccccc2)CC1CCO (stereo unspecified)	15%	0%	15	6%	8%
SMILES	HT1080NT lethal	DT40 TDP1 CPT	IL1B secr inh	HT1080 IDH1KD tx	TDP1 cell noCPT
Cc1cccc(N(C)C(CNS(=O)(=O)c2ccccc2)c2ccccc2)c1 (stereo unspecified)	·	16µM*	·	·	?
CC(C)C1C(=O)Nc2ccc(S(=O)(=O)NCc3ccc(Cl)cc3)cc21 (stereo unspecified)	·	23µM*	·	·	16µM*
CCSc1ncc(Cl)c(C(=O)Nc2sc(C(C)=O)c(C)c2C(=O)OC)n1	·	-14%	·	·	7%
Cc1cc(Nc2cccc(C(F)(F)F)c2)nc2ccc(NC(=O)c3ccc(N(C)C)cc3)cc12	·	5.2µM*	·	·	4.6µM*
O=C(NNC(=O)c1ccccc1F)c1cccc(S(=O)(=O)N2CCc3ccccc32)c1	-9%	18µM*	39	0%	10µM*
N#Cc1c(Nc2ccc(F)cc2)sc(C(=O)c2ccc(F)cc2)c1N	?	-24%	6	-26%	-25%
COc1ccc(-c2c(C#N)c(N)nc3c2c(=O)n(C)c(=O)n3C)cc1	-4%	?	13	4%	13µM*
Cc1cc(N2CCCC2=O)cc(C)c1S(=O)(=O)NCCOc1ccccc1	?	8.2µM*	?	6%[9.24 µM]	?
O=c1cc(-c2ccccc2Cl)oc2c(NS(=O)(=O)c3ccccc3C(F)(F)F)ccc(O)c12	?	-26%	18	-5%	-12%
COc1cc2c(C#N)c(N3CCCCC3)nc(N)c2c(N)n1	?	9.2µM*	?	?	13µM*
CCCS(=O)(=O)c1nc(S(=O)(=O)c2ccc(C)cc2)c(NCc2ccccc2)s1	·	-27%	·	·	?
CC1(C)CC(=O)N(c2cccc(C(F)(F)F)c2)C(=O)C1	-25%	?	8	0%	10%
COc1cccc(NS(=O)(=O)NC(=O)c2cn(C)c3ccccc23)c1	?	-3%	26	-29%	6%
CC[n+]1c(/C=C/Nc2ccccc2)oc2ccccc21	-24%	15µM*	-27	?	15µM*
COc1ccc(-c2nc3ncccc3n2O)cc1	-2%	-4%	-6	-2%	-20%
